Reference: the antibiotic and cytotoxicity screens of Wong et al. (2023)
About 1,500 (3.8%) of roughly 39,000 compounds were called active. The full list was thinned out, with actives kept by preference.

Test system: HSkMC (human skeletal muscle cells)
Test: cytotoxicity call (relative viability < 0.9)
Conditions: 10 µM

Row | Compound | cytotoxicity call
1 | C[C@H]1CN([C@@H](C)CO)C(=O)Cc2cc(NC(=O)Nc3ccc4c(c3)OCO4)ccc2O[C@@H]1CN(C)C(=O)Nc1cccc2ccccc12 | inactive
2 | CC(C)(C)S(=O)N1Cc2cc(C(=O)N[C@@H]3CCN(Cc4ccccc4)C3)nc(-c3cccc(C#CCC4CCCC4)c3)c2[C@@H]1CCO (stereo partly specified) | inactive
3 | C[C@@H]1CCCCO[C@H](CN(C)Cc2ccc(Cl)c(Cl)c2)[C@H](C)CN([C@@H](C)CO)C(=O)c2cc(NC(=O)Cc3ccccc3)ccc2O1 | inactive
4 | COc1ccc(S(=O)(=O)N(C)C[C@@H]2Oc3ccc(NC(=O)Nc4cccc5ccccc45)cc3C(=O)N([C@@H](C)CO)C[C@H]2C)cc1 | active
5 | C[C@@H]1CN([C@@H](C)CO)C(=O)c2cccc(NC(=O)CCCCCC(=O)Nc3ccccc3N)c2O[C@H]1CN(C)Cc1ccc(-c2ccccc2)cc1 | inactive
6 | C=CCC[C@H](Cc1ccc(F)cc1)C(=O)OC[C@@H]1CCCN1C(=O)[C@@H](CC=C)CC(=O)N(CCO)Cc1ccccc1 | active
7 | C[C@@H]1CN([C@H](C)CO)C(=O)Cc2cc(NS(=O)(=O)c3cn(C)cn3)ccc2O[C@H]1CN(C)C(=O)Nc1ccc(F)cc1 | inactive
8 | C[C@@H]1CN([C@H](C)CO)C(=O)c2cc(NC(=O)Nc3ccc(C(F)(F)F)cc3)ccc2O[C@H]1CN(C)S(=O)(=O)c1ccc(F)cc1 | active
9 | C[C@H](CO)N1C[C@H](C)[C@@H](CN(C)CC2CCCCC2)OCCCC[C@H](C)Oc2ccc(NC(=O)Nc3cccc4ccccc34)cc2C1=O | inactive
10 | C[C@@H]1CCCCO[C@H](CN(C)Cc2ccncc2)[C@H](C)CN([C@@H](C)CO)C(=O)c2cc(NC(=O)c3ccccc3)ccc2O1 | active
11 | C[C@@H]1CCCCO[C@H](CN(C)C(=O)c2ccccc2)[C@@H](C)CN([C@@H](C)CO)C(=O)c2cc(NC(=O)Nc3ccc(F)cc3)ccc2O1 | inactive
12 | C[C@H](CO)N1C[C@H](C)[C@H](CN(C)Cc2ccc3c(c2)OCO3)OCCCC[C@H](C)Oc2ccc(NC(=O)Cc3ccccc3)cc2C1=O | inactive
13 | CN(c1c[nH]c(=O)[nH]c1=O)C1CCCCC1 | inactive
14 | COc1ccc(CN(C)C[C@H]2OCCCC[C@H](C)Oc3ccc(NC(=O)NC(C)C)cc3C(=O)N([C@H](C)CO)C[C@H]2C)cc1 | inactive
15 | COc1ccc(-c2ccc3c(c2)O[C@H](CN(C)CC2CCOCC2)[C@H](C)CN([C@H](C)CO)S3(=O)=O)cc1 | inactive
16 | C[C@H]1CN([C@@H](C)CO)C(=O)c2cccc(NC(=O)Nc3ccc(C(F)(F)F)cc3)c2O[C@H]1CN(C)Cc1ccc(C(F)(F)F)cc1 | inactive
17 | C[C@H]1CN([C@@H](C)CO)C(=O)c2cc(NS(=O)(=O)c3ccccc3)ccc2O[C@@H]1CN(C)Cc1ccc(-c2ccccc2)cc1 | inactive
18 | C[C@@H]1CN([C@H](C)CO)C(=O)Cc2cc(NC(=O)Nc3cccc4ccccc34)ccc2O[C@H]1CN(C)CC1CCCCC1 | inactive
19 | CC(C)NC(=O)Nc1ccc2c(c1)CC(=O)N([C@H](C)CO)C[C@@H](C)[C@@H](CN(C)Cc1ccc(Oc3ccccc3)cc1)O2 | active
20 | Cc1ccc(S(=O)(=O)N(C)C[C@@H]2Oc3ccc(NS(=O)(=O)c4cn(C)cn4)cc3C(=O)N([C@@H](C)CO)C[C@@H]2C)cc1 | inactive
21 | C[C@@H]1CN([C@@H](C)CO)C(=O)Cc2cc(NS(=O)(=O)c3ccc(F)cc3)ccc2O[C@@H]1CN(C)Cc1ccc(-c2ccccc2)cc1 | active
22 | C[C@H]1CN([C@@H](C)CO)C(=O)c2cccc(NS(C)(=O)=O)c2O[C@H]1CN(C)S(=O)(=O)c1ccc(F)cc1 | inactive
23 | COc1ccc(C#Cc2ccc([C@@H]3[C@H](CO)N4CCCCN(S(=O)(=O)c5cn(C)cn5)C[C@@H]34)cc2)cc1 | inactive

Row | Compound | cytotoxicity call
24 | Cc1nc(C)n(C(=O)N2CCOCC2)n1 | inactive
25 | C[C@@H]1CCCCO[C@@H](CN(C)S(=O)(=O)c2ccc(F)cc2)[C@@H](C)CN([C@H](C)CO)C(=O)c2cc(NC(=O)c3ccccc3)ccc2O1 | inactive
26 | CC(C)NC(=O)Nc1ccc2c(c1)C(=O)N([C@@H](C)CO)C[C@H](C)[C@@H](CN(C)Cc1ccc(Cl)c(Cl)c1)OCCCC[C@@H](C)O2 | inactive
27 | COc1ccc(S(=O)(=O)N(C)C[C@@H]2Oc3ccc(NS(=O)(=O)c4cn(C)cn4)cc3C(=O)N([C@H](C)CO)C[C@H]2C)cc1 | inactive
28 | CCS(=O)(=O)N1C[C@]2(CCN(CC2)C(=O)NC2CCCC2)c2c(n(c3cc(ccc23)OC)C)[C@@H]1CO | inactive
29 | COCCCNC(=O)[C@@]1(Sc2ccc(C)cc2)CC(=O)N(Cc2ccccc2C(F)(F)F)[C@@H]1c1ccc(CO)cc1 | inactive
30 | O=C(C[C@@H]1C=C[C@@H](NC(=O)Cc2ccccn2)[C@@H](CO)O1)NCCCN1CCOCC1 | inactive
31 | C[C@@H]1CCCCO[C@H](CN(C)C(=O)c2ccccc2)[C@H](C)CN([C@H](C)CO)C(=O)c2cc(NC(=O)C3CCCCC3)ccc2O1 | inactive
32 | C[C@@H]1CCCCO[C@H](CN(C)Cc2ccc(C(F)(F)F)cc2)[C@@H](C)CN([C@@H](C)CO)C(=O)c2cc(NC(=O)Nc3ccccc3)ccc2O1 | inactive
33 | C[C@@H]1CN([C@H](C)CO)C(=O)c2cc(C#CCN(C)C)cnc2O[C@H]1CN(C)Cc1ccc(C(=O)O)cc1 | inactive
34 | Cc1noc(C)c1NC(=O)Nc1ccc2c(c1)C(=O)N([C@H](C)CO)C[C@H](C)[C@H](CN(C)Cc1ccc(Oc3ccccc3)cc1)O2 | inactive
35 | C[C@@H]1CN([C@@H](C)CO)C(=O)c2cccc(NS(=O)(=O)c3ccc(F)cc3)c2O[C@H]1CN(C)S(=O)(=O)c1cccs1 | inactive
36 | C[C@H]1CN([C@@H](C)CO)S(=O)(=O)c2ccc(C#Cc3ccncc3)cc2O[C@@H]1CN(C)S(=O)(=O)c1ccc(F)cc1 | active
37 | C[C@H](CO)N1C[C@H](C)[C@@H](CN(C)S(C)(=O)=O)Oc2ccc(NC(=O)Nc3ccc(C(F)(F)F)cc3)cc2CC1=O | inactive
38 | CO[C@@H]1CN(C)C(=O)c2ccc(NC(=O)Nc3ccccc3)cc2OC[C@@H](C)N(C(=O)CN(C)C)C[C@H]1C | inactive
39 | C[C@H](CO)N1C[C@H](C)[C@@H](CN(C)Cc2ccc3c(c2)OCO3)Oc2c(NC(=O)Nc3ccc(C(F)(F)F)cc3)cccc2C1=O | active
40 | O=C(C[C@@H]1CC[C@H]2NC[C@H](O)COC[C@@H]2O1)NCCN1CCCC1 | inactive
41 | C[C@H]1CN([C@@H](C)CO)C(=O)c2cccc(NS(=O)(=O)c3cn(C)cn3)c2O[C@@H]1CN(C)CC1CCCCC1 | inactive
42 | C[C@@H]1CN([C@H](C)CO)C(=O)c2c(c3ccccc3n2C)-c2ccccc2CO[C@H]1CN(C)C(=O)Nc1ccc(-c2ccccc2)cc1 | inactive
43 | C[C@H]1CN([C@@H](C)CO)C(=O)c2cc(NC(=O)Nc3ccccc3)ccc2O[C@@H]1CN(C)Cc1ccc(Oc2ccccc2)cc1 | inactive
44 | COc1ccc2c3c(n(c2c1)C)[C@H](CO)N(C[C@]13CN(C1)S(=O)(=O)c1cn(cn1)C)C(=O)Nc1ccc(cc1)F | inactive
45 | Cc1ccc(S(=O)(=O)Nc2ccc3c(c2)C(=O)N([C@H](C)CO)C[C@H](C)[C@@H](CN(C)C(=O)CCC(F)(F)F)OCCCC[C@@H](C)O3)cc1 | inactive
46 | O=C(CCCCCNC(=O)OCCCOc1ccc(C2=N[C@]3(Cc4ccccc4)C(=O)N(Cc4ccccc4)Cc4ccccc4[C@@H]3O2)cc1)NO | inactive
